Compound activity from PubChem.
A selection: hits, their analogues and other compounds. The true share with any hit is near 4.4%.
PfHsp90 yeast 2: inhibits growth of yeast expressing Plasmodium falciparum Hsp90; S. cerevisiae expressing PfHsp90, BacTiter-Glo ATP, 48 h; yeast lacking PDR1 and PDR3 efflux regulators; inhibition, % at 9.4 µM; 0.32% of 310,000 active; AID 504621;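 active means every replicate shows inhibition above about 80%, whatever the replicate mean, limit read from the data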;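 further: 0% = DMSO neutral controls and 100% = 20 µM radicicol positive controls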
Mot1-301 SUMO: blocks SUMOylation pathway, rescuing yeast Mot1-301 growth; S. cerevisiae Mot1-301 growth rescue, ATP luminescence, 38.5C; percent above DMSO median, 100 means doubled; growth rescue, % at 18.8 µM; AID 2716; 1% of 320,000 active;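 active means every valid replicate shows activation above 250% relative to neutral control wells; inactive means the rest, any valid replicate at or below 250%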;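 further: OY570 slx delta 5 strain wells were the positive control but not used for scaling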
tim23-1 inh: tim23-1 yeast growth inhibition. S. cerevisiae tim23-1 growth, BacTiter-Glo luminescence, 24 h. inhibition, % at 20 µM. 1.3% of 330,000 active;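 active means growth inhibition of the mutant yeast at or above 50%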;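 further: temperature-sensitive mutant grown at 25 °C; plate controls were DMSO-treated mutant yeast for no effect and medium wells lacking yeast for full effect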
tim10-1 inh: tim10-1 yeast growth inhibition | S. cerevisiae tim10-1 ts strain growth, BacTiter-Glo, 24 h | inhibition, % at 20 µM | 2.2% of 330,000 active;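 active means inhibition of at least 40%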;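 further: mutant grown at 25 °C; 0% = DMSO wells with yeast and 100% = wells holding no yeast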
TIM10 inh: inhibits growth of TIM10 yeast strain | S. cerevisiae TIM10 strain growth, BacTiter-Glo luminescence, 24 h | inhibition, % at 10 µM | 1.4% of 330,000 active | AID 463195;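 active means inhibition of 40% or more at the single tested concentration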;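 further: wild-type TIM10 isogenic control strain grown at permissive 25 °C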
tim10-1 confirm: tim10-1 yeast growth inhibition, confirmed. shares compounds with tim10-1 inh. S. cerevisiae tim10-1 ts strain growth, BacTiter-Glo, 24 h. inhibition, % at 20 µM. 56% of 7,400 active. AID 463213;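 active means inhibition of yeast growth at or above a set limit in either of two repeat tests at 20 µM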;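 further: tim10-1 mutant grown at permissive 25 °C to find synthetic lethal compounds; 0% = DMSO yeast wells and 100% = medium wells without yeast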
tim10 confirm: confirmation of TIM10 yeast growth inhibitors; inhibition, % at 10 µM; shares compounds with TIM10 inh; 63% of 4,600 active; S. cerevisiae tim10 strain growth, BacTiter-Glo luminescence, 24 h; AID 463215;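 active means inhibition of yeast growth at or above a set limit in either of two replicates at 10 µM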;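 further: this counterscreen used the strain with wild-type TIM10; 0% = yeast with DMSO and 100% = medium wells lacking yeast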
* marks the source's active call; other numbers are inactive results; . = no result shown.

SMILES | PfHsp90 yeast 2 | Mot1-301 SUMO | tim23-1 inh | tim10-1 inh | TIM10 inh | tim10-1 confirm | tim10 confirm
Cc1ccc(NS(=O)(=O)c2cc3c4c(cccc4c2)C(=O)NC3=O)cc1C | 16 | 2 | -14 | 1 | -1 | . | .
Cc1cccc(C(=O)N2CCc3cc(-c4nc(NC(=O)CN5CCCC5)sc4C)ccc32)c1 | 5 | -17 | 23 | 31 | 10 | . | .
Cc1ccc(-c2nnc(N3CCC(C)CC3)c3ccccc23)cc1C | 0 | 122 | 48 | 19 | 4 | . | .
CC12CC3CC(C)(C1)CC(C(=O)NC1=NCCS1)(C3)C2 | 3 | -3 | 41 | 46* | 49* | 28 | 35*
CCCC(=O)NC(=S)Nc1cccc(Cl)c1N1CCCCC1 | 23 | 5 | 42 | 44* | 50* | 28 | 36*
O=C1OC(c2ccccc2)=C/C1=C/N1CCOCC1 | -5 | 90 | 14 | 18 | -9 | . | .
COc1ccc(OC)c(C2C=C(C34CC5CC(CC(C5)C3)C4)NC(=S)N2)c1 (centres undefined) | -24 | -14 | 36 | 47* | 41* | 25 | -4
CCc1ccc(S(=O)(=O)/N=C2\C=C(Nc3ccc(O)cc3)C(=O)c3ccccc32)cc1 | -18 | -20 | 43 | 64* | 61* | 70* | 93*
Cc1cc(C(=O)CCl)c(C)n1-c1cccc(S(=O)(=O)N2CCOCC2)c1 | . | 20 | 38 | 48* | 46* | 30* | 46*
O=C(/C=C/c1ccc(-c2ccccc2[N+](=O)[O-])o1)c1ccco1 | -26 | 9 | 36 | 55* | 48* | 44* | 46*
Cc1ccc(/C=C(/NC(=O)c2ccccc2)C(=O)NC(Cc2c[nH]c3ccccc23)C(=O)O)cc1 (centres undefined) | -13 | 7 | 10 | -13 | 8 | . | .
CCSc1nncn1/N=C/c1ccc(OC)c(OC)c1 | -30 | -8 | -5 | -4 | -11 | . | .
O=C(COC(=O)c1ccc([N+](=O)[O-])s1)NCCc1ccccc1 | -9 | 19 | 49 | 50* | 46* | 47* | 57*
Fc1ccccc1Nc1nc(N2CCOCC2)nc(N2CCOCC2)n1 | -3 | -2 | 13 | -2 | -5 | . | .
O=C1OCC(CO)(CO)N=C1NNc1ccc(Cl)c(Cl)c1 | 101* | 63 | 8 | 49* | 42* | -4 | 41*
C/C(=N\NC(=S)NC(C)C)c1ccccc1 | 2 | 16 | 20 | 14 | 7 | . | .
O=C(C1CC1)N1CCc2cc(S(=O)(=O)NCCC3=CCCCC3)ccc21 | -11 | 18 | 31 | 50* | 41* | 34* | 0
Cc1c(NC(=O)c2cc(-c3ccccc3)on2)c(=O)n(-c2ccccc2)n1C | -14 | 1 | 1 | 1 | -11 | . | .
CCCc1cc(N2CCCC2)n2nc(C)c(-c3ccccc3)c2n1 | . | -17 | 46 | 47* | 51* | 23 | 19
O=C(CC12CC3CC(CC(C3)C1)C2)NCC(=O)OCc1cc(=O)oc2ccc3ccccc3c12 | -39 | 11 | 9 | 41* | 44* | 26 | 26
CC1CCCCN1S(=O)(=O)c1ccc(NC(=O)c2ccco2)cc1 (centres undefined) | . | 4 | 25 | 53* | 42* | 36* | 17
NC(=O)CN1C(=O)NC2(CCOc3ccccc32)C1=O (centres undefined) | 2 | -15 | 16 | 5 | -10 | . | .
COc1ccc([N+](=O)[O-])c(OC)c1C(=O)NC(=O)Nc1nc(C)nc(C)n1 | 9 | 4 | -3 | -19 | 7 | . | .
COc1cc(/C=C2/N=C(C3CCCCC3)OC2=O)cc(OC)c1OC | -26 | 0 | 39 | 43* | 44* | 33* | 29
Cc1cc(C)cc(C(=O)NCC(=O)N2CCN(c3cccc(Cl)c3)CC2)c1 | 2 | 53 | 25 | 24 | -5 | . | .
SMILES | PfHsp90 yeast 2 | Mot1-301 SUMO | tim23-1 inh | tim10-1 inh | TIM10 inh | tim10-1 confirm | tim10 confirm
COc1ccc(CCN(C)S(=O)(=O)c2cn(C)c(=O)n(C)c2=O)cc1OC | 38 | . | -3 | -7 | 1 | . | .
Cc1cccc(N2CCN(C(=O)c3ccc(Cl)c(S(=O)(=O)NCc4ccco4)c3)CC2)c1C | 3 | 7 | 44 | 45* | 50* | 39* | 40*
CCOC(=O)c1ccc(N2C(=O)CC(SCC(=O)Nc3ccc(S(N)(=O)=O)cc3)C2=O)cc1 (centres undefined) | 17 | -22 | 22 | 51* | 41* | 45* | 47*
COc1cc(C(=O)NCCc2cc3c(OC)ccc(OC)c3[nH]c2=O)cc(OC)c1OC | . | 13 | 13 | 11 | 16 | . | .
O=C1C2C(c3ccccc3)=NN(c3ccccc3)C2C(=O)N1c1ccccc1 (centres undefined) | 2 | 17 | 48 | 59* | 59* | 49* | -19
COc1cccc(NC(=S)NN=C2CCCCCC2)c1 | 10 | . | 35 | 45* | 41* | 36* | 31
S=c1[nH]nc(C2CCCCC2)n1/N=C/c1cccs1 | -11 | . | 38 | 43* | 41* | 11 | 40*
O=C(/C=C/c1cccc(Br)c1)NCC1CCCCC1 | -36 | 11 | 22 | 26 | 41* | . | 33*
CCCCC1=C(C(=O)OCC)C(C(=O)OCC)Oc2ccccc21 (centres undefined) | -6 | . | 28 | 10 | -2 | . | .
CC(=O)Nc1cccc(-c2nnc3c4ccccc4c(C)nn23)c1 | . | -7 | 11 | 17 | 9 | . | .
CC1CCc2c(sc(NC(=O)/C=C/c3cccs3)c2C(=O)O)C1 (centres undefined) | 9 | -20 | 41 | -24 | 1 | . | .
N/C(Cn1cncn1)=N\OC(=O)c1ccc(Cl)cc1Cl | -6 | 16 | 23 | 17 | 7 | . | .
CCOC(=O)C1=C(COC(=O)/C=C/c2cccc(OC)c2OC)NC(=O)NC1C (centres undefined) | 32 | -5 | 6 | 9 | 0 | . | .
CCOC(=O)N1CCN(C(=O)c2sc3nc(-c4ccc(F)cc4)cn3c2C)CC1 | -16 | 14 | 21 | 56* | 43* | 38* | 40*
CN1C(=O)CS/C1=N\NC(=O)COc1cccc2cccnc12 | 2 | 0 | 15 | 3 | 9 | . | .
Cc1cc(NCCOCCO)n2ncc(-c3ccc(Cl)cc3)c2n1 | -12 | -3 | 36 | 57* | 42* | 44* | 50*
CCCCOc1ccc(CONS(=O)(=O)c2ccc(NC(C)=O)cc2)cc1Cl | 1 | -1 | 14 | 55* | 62* | 47* | 48*
